# According to PubChem BioAssay (NCI):
# Compounds without any hit were thinned out: in the full panel of roughly 79,000, 15% have a hit. Active and inactive are the calls of the source. Cut-off read from the data, not from the text of the source: active = growth inhibition above about 70%; inactive = the rest. Where a SMILES comes first, the peptide text is derived from it. The star is where a group is joined. ONp = O=[N+]([O-])c1ccc(O*)cc1; Tos = Cc1ccc(S(=O)(=O)*)cc1
# Test: NCI Yeast Anticancer Drug Screen. Data for the bub3 strain (AID 167)
# Details: S. cerevisiae bub3 mutant strain, at 50.0 µM, hits give high values
# Outline: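 Readout: yeast growth inhibition, expressed relative to vehicle-only wells. The test organism is a mutant strain from a panel with lesions in DNA repair or checkpoint genes.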
row,SMILES,growth inhibition
1,Cc1cc(=O)oc2nc(-c3ccccc3)[nH]c(=O)c12,-7.15% (inactive)
2,O=C(Nc1cccc([N+](=O)[O-])c1)Nc1ccccc1F,19.2% (inactive)
3,COc1cc(C2c3c(cc(OC)c(O)c3OC)C=C(C(=O)O)C2CO)cc(OC)c1O (stereo not given),-2.1% (inactive)
4,Cc1cc(C(=O)O)ccc1C(=O)O,-20.4% (inactive)
5,COc1ccc(CC2OCCC3c4ccccc4NC23)cc1OC (stereo not given),3% (inactive)
6,CC(=O)C1=CCC2[C@H]3CC=C4C[C@H](O)CC[C@@]4(C)C3CC[C@@]12C (stereo not given in full),58.6% (inactive)
7,CC(=O)C(C)(C)O,14.2% (inactive)
8,CCc1nnc2n1N=C(c1ccc(-c3ccccc3)cc1)CS2,3.05% (inactive)
9,CC(C)CC(N)C(=O)NC(Cc1c[nH]c2ccccc12)C(N)=O (stereo not given),22.4% (inactive)
10,C=C1CCC2C(C)(CO)C(O)CCC2(C)C1CCC1=CCOC1=O (stereo not given),-4.4% (inactive)
11,Brc1ccccc1-c1nnc(-c2cccc3ccccc23)o1,-26.6% (inactive)
12,O=C1c2ccc([N+](=O)[O-])cc2C(=O)N1CCBr,31.7% (inactive)
13,OCc1ccccc1CC(O)c1ccccc1 (stereo not given),0.05% (inactive)
14,O=C(Nc1ccc2ccccc2c1)C1CC1,-33.1% (inactive)
15,C(=C/c1ccccc1)/CNCCNC/C=C/c1ccccc1,35.3% (inactive)
16,Cc1ccc(S(=O)(=O)NCC(=O)NCC(=O)Oc2ccc([N+](=O)[O-])cc2)cc1 (Tos-Gly-Gly-ONp),2% (inactive)
17,Cc1cn(C2CC(O)C(CO)O2)c(=O)nc1NC1CCCCCCCCCCC1 (stereo not given),-5.5% (inactive)
18,O=C1c2cc3c(cc2CC12Cc1cc4c(cc1C2)CCC4)CCC3,-3% (inactive)
19,C/C(CC(=O)Nc1ccc(Cc2ccc(Cl)cc2)cc1)=N/Nc1ccc([N+](=O)[O-])cc1[N+](=O)[O-],-8.55% (inactive)
20,CC1OC(O[C@@H]2OC=C(C=O)[C@@]3(O)CC[C@H](C)[C@@H]23)C(O)C(O)C1O (stereo not given in full),-6.1% (inactive)

row,SMILES,growth inhibition
1,COc1cc2c3cc1Oc1c(O)c(OC)cc4c1C(Cc1ccc(O)c(c1)Oc1ccc(cc1)CC3N(C)CC2)N(C)CC4 (stereo not given),-24.5% (inactive)
2,CCc1ccc(/C(C#N)=C/c2ccccc2Cl)cc1,35.2% (inactive)
3,Cc1cc(O)c(C=NC(=S)c2ccccc2)c(=O)o1,4.55% (inactive)
4,c1ccc2c(CN3CCCCC3)cccc2c1,-15.2% (inactive)
5,O=C(CN1CCCCC1)NC(=O)N/N=C\c1ccco1,-0.15% (inactive)
6,O=C(COCC(=O)N/N=C/c1ccc(O)cc1)N/N=C/c1ccc(O)cc1,18.1% (inactive)
7,Nc1ccc(S(=O)(=O)N/N=C/c2ccccc2)cc1,-34% (inactive)
8,CCCNS(=O)(=O)c1nc2ccccc2s1,2.65% (inactive)
9,CC(O)CCCCC(O)CCC[C@H](O)[C@H]1CCC([C@H]2CCC([C@@H](O)CCCCCCCCCCCCC3=C[C@H](C)OC3=O)O2)O1 (stereo not given in full),-16.7% (inactive)
10,Cc1cc(OCc2nnc3n2S(=O)(=O)c2ccccc2N3C)ccc1Cl,-30.4% (inactive)
11,Cc1c(Cl)ccc2c1NC(=O)C2(O)C1Cc2ccccc2C1=O (stereo not given),15.1% (inactive)
12,C(=C\c1ccc2ccccc2c1)/c1ccc2ccccc2c1,6.85% (inactive)
13,CC(C)=NNC(=O)c1ccccc1CC(O)(c1ccccc1)c1ccccc1,-24.4% (inactive)
14,CCOC(=O)Cc1nc(Cl)c2c(C)c(C)sc2n1,24.9% (inactive)
15,CN(C)CCCNc1ccc2nnn3c4ccc(O)cc4c(=O)c1c23,2.65% (inactive)
16,CCCCSc1nc(NCC)nc(NCC)n1,40.5% (inactive)
17,Nc1nc(N)c(N)c(Nc2ccc(Cl)cc2)n1,-1.95% (inactive)
18,CCOc1ccc(NC(C)=O)c([N+](=O)[O-])c1,-3.35% (inactive)
19,CCOC(=O)CCC(C(=O)OCC)C(C)C(=O)OCC (stereo not given),4.1% (inactive)
20,CCOCCOC(=O)Nc1ccc(C)c(NC(=O)OCCOCC)c1,5.35% (inactive)
